RORgamma inh = inhibitors of mouse ROR gamma transcriptional activity; P51450; Drosophila S2 Gal4-RORgamma UAS-luciferase reporter, 20 h; Potency, µM (doses to about 53.6 µM), for the others: at the top dose activity change, negative = inhibition, usual class: inhibitors; 310,000 compounds, 5.4% hits; further: potency means the concentration at half of the fitted maximal effect; nearly all actives have a fitted effect of over 60% in size
Target sequence (P51450 whole entry, looked up, the tested form may be a part): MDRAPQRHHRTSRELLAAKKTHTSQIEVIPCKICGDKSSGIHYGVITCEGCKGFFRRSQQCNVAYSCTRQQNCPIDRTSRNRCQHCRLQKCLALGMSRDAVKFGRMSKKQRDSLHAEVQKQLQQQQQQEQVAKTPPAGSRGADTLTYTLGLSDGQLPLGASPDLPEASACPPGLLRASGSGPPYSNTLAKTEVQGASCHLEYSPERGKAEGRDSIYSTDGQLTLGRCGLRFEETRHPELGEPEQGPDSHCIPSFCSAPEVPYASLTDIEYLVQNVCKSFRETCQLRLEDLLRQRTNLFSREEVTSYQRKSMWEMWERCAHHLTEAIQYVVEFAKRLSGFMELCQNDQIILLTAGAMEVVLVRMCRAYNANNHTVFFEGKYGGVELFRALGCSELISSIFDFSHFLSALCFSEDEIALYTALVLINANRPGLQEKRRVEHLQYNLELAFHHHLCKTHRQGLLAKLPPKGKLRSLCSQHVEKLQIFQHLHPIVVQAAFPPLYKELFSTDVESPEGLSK
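Using a luciferase readout, inhibitors were identified by reduced reporter activity in Drosophila cells coexpressing a copper-inducible Gal4–ROR gamma fusion and UAS-driven Photinus luciferase, incubated 20 hr after 700 uM copper sulfate.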
VP16 counter = Gal4-VP16 reporter inhibition counter-screen. Drosophila S2 Gal4-VP16 UAS-luciferase, luminescence, 20 h. Potency, µM (titrated, usually from 53.6 µM), for inactives: top-dose activity, negative = inhibition, hits mostly inhibitors. 310,000 compounds, 3.5% hits. AID 2546;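 further: Gal4-VP16 expression switched on by copper sulfate through the metallothionein promoter; potency means the concentration at half of the fitted maximal effect; nearly all actives have a fitted effect of over 50% in size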
ELG1 DNA repair = ELG1-dependent DNA repair inhibition; HEK293T ELG1-luciferase reporter, luminescence, 16 h; DNA damage induced by 5-fluorouridine; Potency, µM (titrated, usually from 46.1 µM), for inactives: at the top dose activity change, negative = inhibition, actives largely listed as inhibitors; 330,000 compounds, 2.3% hits; further: potency means the concentration at half of the fitted maximal effect; nearly all actives have a fitted effect of over 55% in size
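Reporter activity after DNA damage by 5-fluorouridine is monitored. Compound-treated cells incubate 16 hr at 37 °C, then ONE-Glo is added for 30 min before luminescence reading.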
IL1B secr inh = blocks inflammasome-driven IL-1 beta release; AID 743279; THP-1 LPS/ATP IL-1B secretion, AlphaLISA, 16 h; stronger effect = lower value; 360,000 compounds, 4.7% hits; activity change, % at 57.5 µM; in the data active means activity change below about -50%; inconclusive means mostly about -30% to -49%
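Secreted IL-1B measured by AlphaLISA bead assay after 16 h compound exposure of THP-1 cells; compounds (final up to 57.5 uM) added 1 h before LPS (250 ng/mL) and ATP (1.25 mM) stimulation; lower signal means less secretion.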
TDP1 cell CPT = growth inhibition of DT40 Tdp1-/-;hTDP1 cells with camptothecin (screen for TDP1 inhibitors). Potency, µM (top dose mostly 46.2 µM), for inactives: at the top dose activity change, negative = growth inhibition, hits mostly inhibitors. chicken DT40 Tdp1-/-;hTDP1 cells + 20 nM CPT, ATP luminescence, 48 h. 420,000 compounds, 12% hits; further: potency means the concentration at half of the fitted maximal effect; nearly all actives have a fitted effect of over 55% in size
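Cell growth measured by CellTiter-Glo luminescence after a minimum 48 h, 37 C compound exposure with 20 nM CPT in Tdp1-knockout DT40 cells stably expressing hTDP1, seeded 400/well; qHTS titration format.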
DT40 TDP1 no CPT = qHTS for Inhibitors of human tyrosyl-DNA phosphodiesterase 1 (TDP1): qHTS in cells in absence of CPT; DT40 Tdp1-/- hTDP1 cells, no CPT, ATP luminescence, 48 h; Potency, µM (doses to about 46.2 µM), for inactives: top-dose activity change, negative = growth inhibition, usual class: inhibitors; 420,000 compounds, 15% hits; AID 686978, 2013; further: potency means the concentration at half of the fitted maximal effect; nearly all actives have a fitted effect of over 55% in size
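Camptothecin absent (DMSO only). Human TDP1-complemented DT40 knockout cells, 400 cells/well, 37 °C for minimum 48 hr; ATP measured via CellTiter-Glo, 30 min dark incubation, luminescence.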
An asterisk follows results filed as active; ? = inconclusive; · = no result given; ! = not confirmed by another sample; [ ] = remark or other dose. A selection: hits, their analogues and other compounds. The true share with any hit is near 21%. Unless noted, the call rests on the fitted dose curve; in most records, active means well fitted curve in the direction sought with a large enough effect; inconclusive means small, poorly fitted or top-dose-only effect, or another doubt; inactive means no such curve, though single readings can be large; an effect the other way counts as inactive or inconclusive. On the % scale 0 is the no-effect control and ±100 the full control effect.

SMILES	RORgamma inh	VP16 counter	ELG1 DNA repair	IL1B secr inh	TDP1 cell CPT	DT40 TDP1 no CPT
CC(=O)N(C)C1=C(O)c2ccccc2C(=O)C1=O	5%	-13%	-1%	25	-17%	-1%
Cc1nccn1-c1ccc(NC(=O)[C@H]2O[C@@H](n3ccc(N)nc3=O)[C@H](O)[C@@H]2O)cc1	·	·	·	22	2%	-17%
O=C1CN(Cc2cc(=O)oc3cc4c(cc23)CCC4)CCN1	-39%	-7%	4%	4	13%	5%
Cc1cc(C(F)(F)F)nn1Cc1n[nH]c(=S)n1Cc1ccccc1	?	6.3µM*	-8%	?	-3%	-6%
S=c1nc(-c2csc3c2CCCC3)[nH][nH]1	4µM*	11µM*	1%	0	16µM*	16µM*
O=C(Cc1ccc(Br)cc1)NNC(=O)c1cccs1	·	·	?	14	-27%	-17%
O=C(COC(=O)C12CC3CC(CC(C3)C1)C2)Nc1ccc([N+](=O)[O-])cc1Cl	2%	-3%	21µM*	-1	-30%	?
O=C(O)c1ccccc1-c1c2cc(Br)c(=O)c(Br)c-2oc2c(Br)c(O)c(Br)cc12	12%	?	·	·	·	·
Cc1c(C(=O)NCc2cccnc2)sc2ncn(CC(=O)N3CCCCC3C)c(=O)c12 (stereo not drawn)	13%	7%	-13%	27	-9%	-19%
Cc1csc(=O)n1CCC(=O)OCC(=O)NCc1ccccc1	·	·	·	-1	8%	-6%
CC12CCC(C(=O)N3CCN(C(c4ccccc4)c4ccccc4)CC3)(OC1=O)C2(C)C (stereo not drawn)	0%	4%	?	1	?	18µM*
Cn1c(=O)c2sccc2n2c(CCC(=O)N3CCN(c4cccc(Cl)c4)CC3)nnc12	·	·	·	·	?	5.8µM*
O=C(C[C@@H]1C/C=C\C[C@@H](NC(=O)OCC2c3ccccc3-c3ccccc32)C(=O)OCCNC1=O)N[C@@H](CO)Cc1ccccc1	·	·	-18%	24	9.2µM*	8.2µM*
COC(=O)c1c(C)nc2ccccc2c1-c1ccccc1	-28%	7%	-11%	5	-21%	?
Cc1oc(-c2cccc(Cl)c2)nc1CN1CCC(C(=O)N2CCN(c3ccccc3F)CC2)CC1	-2%	-2%	-22%	-56*	18µM*	18µM*
COc1ccccc1N(CC(=O)NCCSCc1ccc(Cl)cc1)S(C)(=O)=O	27%	8%	-12%	8	21µM*	23µM*!
CCCNC(=O)C1CCC(Cn2c(=O)c3sccc3n(CC(=O)N(CC)CC)c2=O)CC1 (stereo not drawn)	·	·	·	·	-21%	-4%
CCc1ccc(S(=O)(=O)c2nnn3c2nc(Nc2cc(OC)cc(OC)c2)c2cc(Cl)ccc23)cc1	·	·	·	·	?	2%
CCOC(=O)c1c(C)[nH]c(C)c1S(=O)(=O)NCC(=O)NCc1ccccc1C	·	·	·	·	-12%	-15%
COc1ccc2cc(C#CC3=CC(=O)C[C@H](c4ccc(F)cc4)C3)ccc2c1	·	·	·	-76*	?	?
CCOc1ccc(-c2[nH]ncc2Oc2ccccc2OCC)c(O)c1	10µM*	?	-22%	-15	6.5µM*	?
Oc1cccc2oc(=S)[nH]c12	·	·	·	7	-6%	-10%
Cc1ccc(S(=O)(=O)c2cc3c(=O)n4ccccc4nc3n(CCCN3CCOCC3)c2=N)cc1C	2%	-8%	1%	-72*	?	7%
CCOC(=O)C(C#N)(Cc1ccc2ccccc2n1)Cc1ccc2ccccc2n1	·	·	·	-12	?	?
Cc1ccc(C)c(OCCCCCn2ccnc2)c1	8.9µM*	-30%	0%	-11	?	?
SMILES	RORgamma inh	VP16 counter	ELG1 DNA repair	IL1B secr inh	TDP1 cell CPT	DT40 TDP1 no CPT
CCOC(=O)c1c(NC(=O)CSc2nnnn2-c2ccccc2)sc2c1CC(C)(C)NC2(C)C	·	·	?	-62*	16µM*	?
Cc1ccccc1-c1cc(N(C)C)ncn1	-13%	-6%	·	·	-10%	-1%
CCOCCCNC(=O)/C(C#N)=C/c1ccc([N+](=O)[O-])o1	12%	1%	?	-111*	1.3µM*	1.8µM*
CCN(N=O)c1ccc(/C=C2\C=Cc3ccccc32)cc1	·	·	·	·	4%	-26%
C=CCn1c(O)c(N=NC(=S)Nc2ccccc2F)c2cc(S(=O)(=O)N3CCOCC3)ccc21	0.45µM*	2µM*	-20%	2	0.73µM*	0.73µM*
CC(=O)C1=C(C)NC(SCC(N)=O)=C(C#N)C1c1ccco1 (stereo not drawn)	?	22%	6%	-12	26%	20%
CCOc1cccc(C2/C(=C(/O)c3ccc4c(c3)CC(C)O4)C(=O)C(=O)N2Cc2ccncc2)c1 (stereo not drawn)	4%	3%	18%	8	-15%	14%
CCCS(=O)(=O)c1nnnn1-c1cccc(OC)c1	1.8µM*	4.5µM*	?	-67*	3.7µM*	5.2µM*
Cc1cc(C)cc(-n2c(SCC(=O)N3CCc4ccccc43)nc3c([nH]c4ccccc43)c2=O)c1	·	·	·	·	4%	8%
Cc1cccc(-c2noc(-c3ccccc3OCC(=O)Nc3ccccc3[N+](=O)[O-])n2)c1	·	·	·	·	?	16µM*
COc1ccc(C(=O)NCC(=O)OCC(=O)N2CC(C)OC(C)C2)cc1OC (stereo not drawn)	·	·	4%	12	-7%	-13%
CCOC(=O)Cc1c(C)nc2c(-c3ccc(Cl)cc3)cnn2c1C	?	22%	8%	-9	?	?
COc1ccc(-n2c(CNC(=O)c3cccc(OC)c3OC)nnc2SC)cc1	·	·	·	·	-1%[9.04 µM]	-13%
Cc1ccc(C(=O)N2CCCC(C(=O)c3ccc(Cl)cc3C)C2)cn1 (stereo not drawn)	28%	5%	1%	1	-29%	21µM*
O=C(CN1CCN(Cc2ccc(F)cc2Cl)C1=O)NCCCN1CCOCC1	-14%	0%	13%	-10	-7%	-2%
C=CCn1c(SCc2nc3ccccc3c(=O)[nH]2)nc2scc(C3CC3)c2c1=O	31%	18%	-12%	14	15µM*	16µM*
